EP2 antag: blocks the human prostaglandin E2 receptor EP2. P43116. C6 glioma cells expressing human EP2, cAMP TR-FRET; cells stimulated with saturating PGE2. inhibition, % at 25 µM. 260,000 tested, 0.52% active;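 active means percent inhibition above 40 after rounding to a whole number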;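 further: rat C6 glioma host cells with rolipram phosphodiesterase inhibitor present; the protocol text gives 20 µM as final concentration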
Target sequence (P43116 whole entry, looked up): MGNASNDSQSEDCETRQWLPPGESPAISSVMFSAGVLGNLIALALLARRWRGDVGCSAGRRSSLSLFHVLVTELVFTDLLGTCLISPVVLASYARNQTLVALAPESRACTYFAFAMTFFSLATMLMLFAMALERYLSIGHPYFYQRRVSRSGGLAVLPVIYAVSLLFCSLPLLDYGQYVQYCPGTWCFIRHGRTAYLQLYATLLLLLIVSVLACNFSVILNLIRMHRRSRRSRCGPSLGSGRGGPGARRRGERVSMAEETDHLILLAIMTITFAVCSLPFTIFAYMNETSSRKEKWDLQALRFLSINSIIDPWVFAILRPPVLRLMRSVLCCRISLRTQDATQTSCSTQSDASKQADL
Avidin bead fluor: avidin bead compound fluorescence profile | Avidin beads, compound fluorescence 488/530 nm, flow cytometry; stronger effect = higher value | fluorescence (KMESF) at 10 µM | 220,000 tested, 0.38% active | AID 1775; in the data active means fluorescence above about 47
HMGR II inh: E. faecalis class II HMG-CoA reductase inhibition | 190,000 tested, 0.41% active | inhibition, % at 10 µM | AID 1066 | purified E. faecalis HMGR, NADPH absorbance 340 nm kinetic;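 active means inhibition above a set limit, the median over all tested compounds plus 3 SD, cut at about 9.5% in these data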;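 further: enzyme runs in reverse so mevalonate oxidation gives rising NADPH absorbance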
GSH bead fluor: compound fluoresces at 488/530 nm on GSH beads | GSH beads flow cytometry, compound fluorescence 488/530 nm; stronger effect = higher value | fluorescence (KMESF) at 10 µM | 190,000 tested, 0.25% active | AID 1776; in the data active means fluorescence above about 89;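 further: glutathione beads carrying GST-tagged Bcl family fusion proteins plus one bare bead set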
EP2 modulator: modulators of human EP2 prostaglandin E2 receptor; P43116; EP2-expressing cells, cAMP HTRF FRET, PGE2 co-stimulation; induction, % at 25 µM; 260,000 tested, 0.83% active;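 active means compounds whose cAMP rise, as percent of the full-agonist control response, exceeds 60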;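 further: rat C6 glioma line stably carrying human EP2 under a CMV promoter; the protocol text gives 20 µM as final concentration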
EP2 cAMP induct: EP2 receptor cAMP induction, counter-screens negative | C6 glioma EP2 cells, cAMP HTRF induction; plus low (about EC15) PGE2 agonist | 1,300 tested, 47% active | shares compounds with EP2 modulator | calls only at 20 µM (by protocol) | AID 1080;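 active means cAMP induction above 50% in the main assay while under 30% in all four parallel counter assays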;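 further: rat C6 glioma cells stably expressing human EP2 receptor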
A number is an active result; – = inactive; · = no result shown; + = active, no number. Rows were chosen to be rich in hits. Some 2.1% of all compounds tested hit in one or more screens of this group.

SMILES	EP2 antag	Avidin bead fluor	HMGR II inh	GSH bead fluor	EP2 modulator	EP2 cAMP induct
Cc1cc2c(cc3c(=O)n(CC(=O)N(C)CCCc4ccco4)nc(C)n32)o1	·	·	·	·	–	·
Cc1cccc(NC2=NC(=S)N(c3ccc(C(=O)O)cc3)C23CCCCC3)c1	·	–	–	–	97	+
COc1ccc(NC(=O)c2ccc(=O)oc2)cc1	·	–	–	–	–	·
CC1CCN(c2ccccc2NC(=O)c2ccc(C#N)cc2F)CC1	–	–	–	–	–	+
O=C(O)c1nn(CC(=O)N(C2CCCCC2)C2CCCCC2)c(=O)c2ccccc12	–	–	–	–	83	+
COc1ccccc1N(C(=O)NCc1ccccc1)C1=NCC(C)S1 (stereo unspecified)	–	–	–	–	68.7	+
C[C@H](Cn1nnc2ccccc21)NC(=O)Cn1ncc2ccccc2c1=O	–	·	·	·	–	·
O=C(c1ccc(Cl)cc1)c1oc2ccccc2c1CS(=O)(=O)c1ccccc1	–	–	–	–	80	+
Cc1ccnc(NS(=O)(=O)c2ccc3c(c2)CCO3)c1	–	–	·	·	–	·
Cc1cc(Oc2ccccc2)nc(NCc2ccccc2)n1	–	–	–	–	66	+
N#Cc1c(-c2cccs2)nc(SCc2ccc(Cl)cc2)[nH]c1=O	–	–	–	–	75.1	–
CCOc1ccc(N(Cc2ccc(OC)cc2)C(=O)c2ccco2)cc1	–	–	–	–	65	–
CO/N=C/NC(=O)NOCc1ncc(C(F)(F)F)cc1Cl	–	–	–	–	–	·
CC1(C)CC(=O)c2sc(NC(=O)c3cc(Cl)ccc3Cl)nc2C1	–	·	·	·	–	·
CCOC(=O)c1ccc(NC(=O)N2CCC(c3nc4cc(C)c(C)cc4[nH]3)CC2)cc1	–	·	·	·	–	·
COC(=O)c1[nH]c2ccccc2c1NS(=O)(=O)c1ccc(F)c(C)c1	–	–	–	–	77	+
CCOC(=O)c1c(N)sc(-c2ccccc2)c1C	–	–	–	–	72.7	–
CCc1ccc(Nc2oc(C)cc(=O)c2C(C)=O)cc1	–	–	–	–	68.1	–
Cc1oc2c(c1C(=O)Nc1cccc3ccccc13)CCCC2	–	–	–	–	–	·
O=C(O)NCc1ccccc1 (tested in a mixture with another compound)	–	·	·	·	68	+
CC(C)(C)c1[nH]ncc1CN(CCCn1ccnc1)CC1CC=CCC1 (stereo unspecified)	–	·	·	·	–	·
CCN(CC)CCNC(=O)Cn1nc(C)n2c(cc3sccc32)c1=O	·	·	·	·	–	·
COc1ccccc1NC(=O)c1c(C)oc2c1CCCC2	–	–	–	–	79	–
O=C(CSc1nc2ccccc2o1)Nc1cc(C(F)(F)F)ccc1N1CCOCC1	–	–	–	–	80.1	+
C=CCc1cccc(C=Nc2cc(Br)ccc2O)c1O	–	–	–	–	67	+
SMILES	EP2 antag	Avidin bead fluor	HMGR II inh	GSH bead fluor	EP2 modulator	EP2 cAMP induct
COc1cccc(N=c2oc3cc(O)ccc3cc2C(=O)Nc2nccs2)c1	–	·	·	·	–	·
O=C(N/N=C/c1cc(Br)cc(Br)c1O)c1cccc(S(=O)(=O)N2CCOCC2)c1	–	–	·	·	–	·
CC1CCN(c2nc(-c3ccncc3)nc3ccccc23)CC1	–	–	–	–	79	–
COCC(=O)N(C)c1nnc(-c2cnc(C)cn2)s1	–	–	–	–	71.0	–
COc1ccc(C(=O)N2CCN(c3ccccc3F)CC2)c(OC)c1	–	·	·	·	–	·
Cc1cc(C)cc(NC(=O)N2CCCC2C(=O)Nc2ccc(-n3cnnn3)c(C)c2)c1 (stereo unspecified)	–	–	–	–	–	·
CCOC(=O)c1sc(NC(=O)CSc2nc(C(C)(C)C)nc3ccccc23)nc1C	–	·	·	·	–	·
COc1ccc(NC(=O)c2oc3ccccc3c2C)cc1OC	–	·	·	·	–	·
CCOc1ccc2cc(C#N)c(SCC(=O)NC(C)CC)nc2c1 (stereo unspecified)	–	–	–	–	69.2	–
O=C(c1cccs1)N1N=C(c2ccccc2)CC1c1ccc(O)cc1 (stereo unspecified)	–	–	–	–	73.5	–
COCCn1c(-c2ccc(OC)cc2)cnc1SCC(=O)O	–	·	·	·	–	·
O=C(O)C1C2C=CC(C2)C1C(=O)NCc1ccc2c(c1)OCO2 (stereo unspecified)	–	–	–	–	–	·
